In PubChem BioAssay (NCATS):
“And” between values parts separate entries of the source, which are not always exact repeats. Identical values can stand only once. Records with an inconclusive call do not appear. The source made the active and inactive calls. Unless noted, calls follow the shape of the dose curve; as a rule, active = well fitted curve in the direction sought with a large enough effect; inconclusive = small, poorly fitted or top-dose-only effect, or another doubt; inactive = no such curve, though single readings can be large; an effect the other way counts as inactive or inconclusive.

How the values were obtained:
[1] = biological target: Mitogen-activated protein kinase 10 (Mus musculus) (UniProt Q61831); experiment: JNK3 AlphaScreen Assay (AID 530; active = well fitted curve in either direction with a large enough effect, not every such curve was filed as active;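 also: kinase came from lysate of stimulated human HepG2 cells; signal reports phosphorylation of biotinylated GST-cJun 1-79 at Ser73 with 10 µM ATP; % is scaled to controls: 0 for no effect and ±100 for the full control effect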)
How it was run: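 Room-temperature AlphaScreen kinase assay; pre-activated HepG2 lysate as JNK3 source, biotin-GST-cJun(1-79) substrate, 10 uM ATP, compound 15 min preincubation.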

[2] = Cell Viability - N2a (AID 540); conditions: N2a mouse neuroblastoma cell viability; activity change, negative = cytotoxicity: at 92.2 µM (top of the series);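 also: plate controls were DMSO alone for no effect and tamoxifen control for full effect; nearly all actives have a fitted effect of over 45% in size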
How it was run: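 First, 1500 N2a cells per well incubate 5 hr at 37 °C; next, compounds are added and incubated 40 hr at 37 °C; finally CellTiter-Glo is added and luminescence read after 20 min, with AC50 derived by Hill modeling.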

[3] = Cell Viability - NIH 3T3 (AID 541); conditions: NIH 3T3 cell viability, qHTS; at 92.2 µM (top of the series);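 also: plate controls were DMSO alone for no effect and tamoxifen positive control for full effect; nearly all actives have a fitted effect of over 25% in size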
How it was run: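 AC50 values reflect concentration-dependent loss of intracellular ATP in NIH 3T3 cells after 40 hr treatment in complete culture medium, quantified by luciferase-based luminescence.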

[4] = Cell Viability - HUV-EC-C (AID 542); also: % is scaled to controls: 0 for no effect and ±100 for the full control effect; nearly all actives have a fitted effect of over 35% in size
How it was run: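 Decrease in cellular ATP, quantified by luciferase luminescence, reflects toxicity in normal human vascular endothelial HUV-EC-C cells given compound for 40 hr in complete culture medium. Values are AC50s from concentration-response curves.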

[5] = Cell Viability - H-4-II-E (AID 543); also: % is scaled to controls: 0 for no effect and ±100 for the full control effect; nearly all actives have a fitted effect of over 35% in size
How it was run: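 Here, cytotoxicity is measured in the rat hepatoma line H-4-II-E as loss of intracellular ATP after 40 hr compound treatment, detected by luciferase luminescence.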

[6] = Cell Viability - SH-SY5Y (AID 544); conditions: SH-SY5Y neuroblastoma cell viability; viability change, negative = cytotoxic: at 92.2 µM (top of the series); also: nearly all actives have a fitted effect of over 55% in size
How it was run: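 Cytotoxicity is scored as a concentration-dependent fall in intracellular ATP in human SH-SY5Y cells treated 40 hr in complete culture medium. Potency is expressed as AC50 from a Hill equation fit.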

[7] = Cell Viability - Renal Proximal Tubule (AID 545); conditions: renal proximal tubule cells viability, primary cells of rat origin; activity change, negative = cytotoxicity: at 91.7 µM (top of the series); also: nearly all actives have a fitted effect of over 40% in size
How it was run: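 Rat renal proximal tubule primary cells, 1000/well, exposed to compounds for 40 hr at 37 °C in complete medium; cellular ATP read by CellTiter-Glo luminescence. AC50 from concentration-response fitted with standard Hill equation.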

[8] = Cell Viability - Mesenchymal (AID 546); conditions: mesenchymal cells viability, qHTS; activity change, negative = cytotoxicity: at 91.7 µM (top of the series);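 also: cells exposed to compound for 40 hours before reading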
How it was run: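 AC50 values reflect the drop in intracellular ATP in a human kidney mesenchymal line derived from normal glomeruli. Treatment lasts 40 hr at 37 °C in complete medium, and the signal comes from CellTiter-Glo luminescence.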

[9] = Cellular Toxicity (caspase-3) HepG2 (AID 654);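 also: cells exposed to compound for 16 hours before reading; 0% = DMSO alone and 100% = caspase signal from 100 µM tamoxifen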
How it was run: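 qHTS, HepG2, 1500 cells/well, complete medium; cpd 16 h 37 °C; Caspase-Glo 3/7, 20 min RT; lum. Norm: DMSO vs 100 uM tamoxifen; AC50 Hill fit.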

[10] = Cellular Toxicity (caspase-3) Jurkat (AID 655); conditions: Jurkat caspase-3 activation, luminescence, DMSO = 0%, tamoxifen = 100%; at 92.2 µM (top of the series);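 also: cells exposed to compound for 16 h at 37 °C before reading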
How it was run: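 Jurkat cells (5000/well) in complete medium exposed 16 h at 37 C; caspase-3/7 activity read by Caspase-Glo luminescence after 20 min at room temperature. Normalized to DMSO and 100 uM tamoxifen; AC50 from Hill fits.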

[11] = Cellular Toxicity (caspase-3) HUV-EC-C (AID 656)
How it was run: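 HUV-EC-C cells (1000/well) in complete medium, compound-treated 16 h at 37 °C; caspase-3/7 activity read by Caspase-Glo 3/7 luminescence. Normalized to DMSO (basal) and 100 uM tamoxifen (100%); AC50 from Hill-equation concentration-response fits.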

[12] = Cellular Toxicity (caspase-3) SHSY5Y (AID 657)
How it was run: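 SH-SY5Y human neuroblastoma cells, 1500/well, exposed to compound for 16 hours at 37 °C in complete medium. Caspase-3/7 activity read by Caspase-Glo luminescence after 1 hr at room temperature, normalized to DMSO and 10 uM staurosporine; AC50 from Hill fit.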

[13] = Cellular Toxicity (caspase-3) BJ (AID 658);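 also: 0% = DMSO basal and 100% = 10 µM staurosporine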
How it was run: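 Readout: Caspase-Glo 3/7 luminescence increase in BJ cells after 16 hr treatment at 37 °C. Staurosporine and tamoxifen served as positive controls; AC50 values came from Hill modelling of data normalized to DMSO and 10 uM staurosporine.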

[14] = Cellular Toxicity (caspase-3) MRC-5 (AID 659); conditions: Potency: caspase-3 activation;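 also: 0% = DMSO basal and 100% = 10 µM staurosporine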
How it was run: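 Concentration-dependent caspase 3/7 activation is measured in human normal lung fibroblasts (MRC-5) following 16-hour treatment. AC50 values come from standard Hill-equation modeling of luminescence normalized to DMSO and 10 uM staurosporine.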

[15] = Cellular Toxicity (caspase-3) SK-N-SH (AID 661);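 also: 0% = DMSO basal and 100% = 10 µM staurosporine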
How it was run: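 Caspase 3/7 activation is measured as a luminescence increase from aminoluciferin released by substrate cleavage in SK-N-SH cells after 16 hr compound treatment; values are AC50 from concentration-response curves.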

[16] = Cellular Toxicity (caspase-3) H-4-II-E (AID 663); conditions: H-4-II-E rat hepatoma, scaled: DMSO 0%, 100 µM tamoxifen 100%; at 92.2 µM (top of the series);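 also: cells exposed to compound for 16 hr before readout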
How it was run: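 Apoptosis induction is scored as increased luminescence from caspase 3/7 substrate cleavage in rat hepatoma H-4-II-E cells exposed to compound for 16 hr. Activity is scaled between DMSO and 100 uM tamoxifen.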

[17] = biological target: Glucocorticoid receptor (Homo sapiens) (UniProt P04150); experiment: GR-GFP Redistribution (AID 450;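 active = compounds whose dose series gives a full or clear partial fitted curve of increased nuclear translocation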; also: potency is read from the fitted curve at half-maximal effect); conditions: U2OS GR-GFP nuclear translocation, laser cytometry, 2 h
[18] = biological target: Glucocorticoid receptor (Homo sapiens) (UniProt P04150); experiment: GR-EFC Redistribution (AID 451; calls by dose curve; also: potency is read from the fitted curve at half-maximal effect); conditions: CHO-K1 GR-EFC translocation, beta-gal luminescence, 2 h
How it was run: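 Translocation of GR-ED fusion to nuclear EA restores b-gal, read by luminescence after 1 h room-temperature detection. Engineered CHO-K1 biosensor cells, 1,000/well, exposed 2 h at 37 C to titrations up to 46 uM final.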

[19] = biological target: 3',5'-cyclic-AMP phosphodiesterase 4B (Homo sapiens) (UniProt Q07343); experiment: qHTS Assay for Inhibitors of PDE-IV (AID 607; active = well fitted activation curve with a large enough effect in the main read-out, with a control signal flat, not every such curve was filed as active; also: % of control where 0% means no effect)
How it was run: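 Live HEK293 cells with a modified cyclic nucleotide-gated (CNG) channel report intracellular cAMP via membrane-potential dye fluorescence (ex 535/em 590 nm). Endogenous PDE-IV was targeted. Compounds were tested at up to 22.9 uM final; RO 20-1724 100 uM served as control.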

[20] = Stat Signaling Pathway (AID 446; active = well fitted curve in either direction with a large enough effect, not every such curve was filed as active;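 also: ME-180 cervical cancer cells given 40 pM IL-6 alongside compound; SIE-controlled beta-lactamase reporter measured as 460/530 nm FRET emission ratio; % is scaled to controls: 0 for no effect and ±100 for the full control effect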); conditions: ME-180 (cervical carcinoma) SIE beta-lactamase reporter, IL-6 stimulated, 5 h
How it was run: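 IL-6/STAT signaling read in ME-180 cells via an SIE beta-lactamase reporter. Stimulus was 40 pM IL-6 (its AC50) for 5 hrs, so both activation and inhibition register.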

Chain of 3',5'-cyclic-AMP phosphodiesterase 4B (Homo sapiens) (Q07343 whole entry, looked up): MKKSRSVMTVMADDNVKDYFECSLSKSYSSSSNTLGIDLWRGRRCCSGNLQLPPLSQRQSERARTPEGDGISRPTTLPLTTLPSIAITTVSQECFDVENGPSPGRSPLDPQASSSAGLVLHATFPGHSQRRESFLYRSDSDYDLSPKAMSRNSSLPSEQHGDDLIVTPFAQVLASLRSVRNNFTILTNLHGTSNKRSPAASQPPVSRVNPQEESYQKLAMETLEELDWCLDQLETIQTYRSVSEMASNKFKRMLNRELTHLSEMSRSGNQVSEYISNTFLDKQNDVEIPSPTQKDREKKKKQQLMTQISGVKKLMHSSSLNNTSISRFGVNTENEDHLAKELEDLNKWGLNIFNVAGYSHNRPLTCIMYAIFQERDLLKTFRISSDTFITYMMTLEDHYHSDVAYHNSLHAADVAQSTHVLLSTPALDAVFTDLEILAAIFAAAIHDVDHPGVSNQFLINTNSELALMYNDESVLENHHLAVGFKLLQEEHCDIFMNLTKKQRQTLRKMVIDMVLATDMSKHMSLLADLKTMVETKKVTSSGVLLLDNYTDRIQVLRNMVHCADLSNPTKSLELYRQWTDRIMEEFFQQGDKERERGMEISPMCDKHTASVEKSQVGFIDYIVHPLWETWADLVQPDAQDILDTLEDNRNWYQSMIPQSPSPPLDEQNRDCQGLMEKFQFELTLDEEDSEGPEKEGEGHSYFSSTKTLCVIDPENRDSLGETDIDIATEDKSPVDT
Chain of Glucocorticoid receptor (Homo sapiens) (P04150 whole entry, looked up, the tested form may be a part): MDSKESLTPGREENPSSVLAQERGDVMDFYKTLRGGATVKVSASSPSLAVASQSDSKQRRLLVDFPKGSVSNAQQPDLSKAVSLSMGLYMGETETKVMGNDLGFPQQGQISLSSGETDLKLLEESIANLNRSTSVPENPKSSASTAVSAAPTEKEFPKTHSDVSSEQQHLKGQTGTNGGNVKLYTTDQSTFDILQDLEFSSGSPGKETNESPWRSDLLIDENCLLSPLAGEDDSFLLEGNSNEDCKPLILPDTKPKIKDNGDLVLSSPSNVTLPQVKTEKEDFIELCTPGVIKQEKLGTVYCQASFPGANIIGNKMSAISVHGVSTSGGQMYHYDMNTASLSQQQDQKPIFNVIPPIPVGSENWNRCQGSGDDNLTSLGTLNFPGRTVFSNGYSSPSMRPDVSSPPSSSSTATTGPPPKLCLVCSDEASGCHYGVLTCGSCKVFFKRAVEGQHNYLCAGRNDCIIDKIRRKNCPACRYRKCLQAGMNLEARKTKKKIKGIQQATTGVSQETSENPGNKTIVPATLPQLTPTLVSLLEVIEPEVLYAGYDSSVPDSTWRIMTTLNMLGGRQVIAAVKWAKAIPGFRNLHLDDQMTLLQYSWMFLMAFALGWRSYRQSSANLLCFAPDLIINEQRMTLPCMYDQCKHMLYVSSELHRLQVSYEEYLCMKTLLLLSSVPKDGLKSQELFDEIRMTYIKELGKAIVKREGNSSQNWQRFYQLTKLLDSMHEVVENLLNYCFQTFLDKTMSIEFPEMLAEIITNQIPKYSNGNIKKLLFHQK

O=C(O)Cc1cccc2ccccc12
inactive: outcome [1] | Potency [2] | activity change, negative = cytotoxicity [3] -29.6% | Potency [4] | Potency [5] | Potency [6] | Potency [7] | Potency [8] | Potency [9] | caspase-3 activation [10] 1.08% | Potency [11] | outcome [12] | outcome [13] | Potency [14] | Potency [15] | caspase-3 activation [16] 0.142%

O=c1cc(-c2ccccc2)oc2cc(O)c(O)c(O)c12
inactive: Potency [17] > 46 µM | Potency [18] > 46 µM | outcome [1] | outcome [19]

CN(C)CCC(c1ccccc1)c1ccccn1 (stereo unspecified)
inactive: outcome [1] | Potency [2] | activity change, negative = cytotoxicity [3] -2.83% | Potency [4] | Potency [5] | Potency [6] | Potency [7] | Potency [8] | Potency [9] | caspase-3 activation [10] 1.03% | Potency [11] | outcome [12] | outcome [13] | Potency [14] | Potency [15] | caspase-3 activation [16] 1.53%

NCCS
inactive: activity, negative = inhibition ([20]; at 38 µM (top of the series)) -9.49% | outcome [1] | outcome [19]

C[N+](C)(C)CC(=O)O
inactive: activity, negative = inhibition ([20]; at 38 µM (top of the series)) -8.86% | outcome [1] | outcome [19]

O=C(O)c1cc(O)c2c(c1)C(=O)c1cccc(O)c1C2=O
inactive: activity, negative = inhibition ([20]; at 17.2 µM (top of the series)) 11.9% | Potency [17] > 20.6 µM | outcome [1] | Potency [4] | Potency [5] | Potency [6] | Potency [7] | Potency [9] | caspase-3 activation [10] -6.3% | Potency [11] | outcome [12] | outcome [13] | Potency [14] | Potency [15] | caspase-3 activation [16] 1.57%

CC1(C)CCC2=C(O1)c1ccccc1C(=O)C2=O
inactive: Potency [17] > 46 µM | Potency [18] > 46 µM | outcome [1] | outcome [19]

O=C1C[C@@H](c2ccc(O)cc2)Oc2cc(O)cc(O)c21
inactive: activity, negative = inhibition ([20]; at 17.2 µM (top of the series)) 0.762% | Potency [17] > 20.6 µM and > 46 µM | Potency [18] > 20.6 µM and > 46 µM | outcome [1] | outcome [19]
